Source: PubChem BioAssay (Tox21)
Results filed as inconclusive are left out. Activity calls are given as the source filed them. Unless noted, the call rests on the fitted dose curve; in most records, active means well fitted curve in the direction sought with a large enough effect in the repeat runs; inconclusive means weak or mixed curves; inactive means no such curve, though single readings can be large; an effect the other way counts as inactive or inconclusive.

Legend:
[1] = qHTS assay to identify small molecule antagonists of the estrogen receptor beta (ER-beta) signaling pathway - cell viability counter screen (AID 1259382);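 further: HEK293T cells carrying ER-beta-UAS-bla reporter stimulated with estradiol; series mostly up to about 92 µM; nearly all actives have a fitted effect of over 55% in size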
Summary of the method: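 Cytotoxicity counter screen multiplexed with the beta-lactamase antagonist assay: GripTite HEK293T ER-beta-bla cells were treated 16 hr with test chemicals in the presence of 1nM 17-beta-estradiol, and viability was measured by CellTiter-Glo.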

[2] = biological target: Estrogen receptor (Homo sapiens) (UniProt P03372); experiment: qHTS assay to identify small molecule agonists of the estrogen receptor alpha (ER-alpha) signaling pathway in the presence of an antagonist (AID 1259383; calls by dose curve; further: top concentration of the series differs between compounds; nearly all actives have a fitted effect of over 15% in size)
Estrogen receptor (Homo sapiens), sequence (P03372 whole entry, looked up): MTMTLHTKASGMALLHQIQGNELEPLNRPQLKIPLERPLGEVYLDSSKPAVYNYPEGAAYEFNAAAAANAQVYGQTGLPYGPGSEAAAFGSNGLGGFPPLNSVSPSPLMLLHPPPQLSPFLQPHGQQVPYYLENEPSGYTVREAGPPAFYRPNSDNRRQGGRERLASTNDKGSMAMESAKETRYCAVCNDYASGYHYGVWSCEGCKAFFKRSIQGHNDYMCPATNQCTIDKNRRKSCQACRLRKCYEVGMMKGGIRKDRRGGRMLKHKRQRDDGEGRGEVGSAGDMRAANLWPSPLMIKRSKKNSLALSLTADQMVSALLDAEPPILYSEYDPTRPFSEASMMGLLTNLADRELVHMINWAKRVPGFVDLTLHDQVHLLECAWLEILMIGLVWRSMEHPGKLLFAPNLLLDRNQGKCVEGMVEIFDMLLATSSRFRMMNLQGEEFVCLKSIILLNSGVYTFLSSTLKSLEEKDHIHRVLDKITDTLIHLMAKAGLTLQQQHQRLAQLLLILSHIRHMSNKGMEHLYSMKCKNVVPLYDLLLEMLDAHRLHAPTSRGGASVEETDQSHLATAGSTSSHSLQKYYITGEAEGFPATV
Summary of the method: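 Agonist-mode confirmation in the presence of the ER antagonist ICI-182,780 at 10.0nM final. Breast-derived VM7Luc4E2 reporter cells were exposed to compounds for 22hr, and ERE-driven luciferase was quantified by luminescence.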

[3] = qHTS assay to identify small molecule agonists or antagonists of the thyroid stimulating hormone receptor (TSHR) signaling pathway - wild type cell line counter screen (AID 1259384; calls by dose curve)
Summary of the method: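 Wild-type HEK293 cells were plated 18 h at 37 C/5% CO2, pin-dosed with compound plus Ro20-1724 medium, held 30 min at room temperature, then given cAMP-d2 and anti-cAMP-cryptate; fluorescence was read after 1 h. Fifteen concentrations, triplicate.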

[4] = biological target: Progesterone receptor (Homo sapiens) (UniProt P06401); experiment: qHTS assay to identify small molecule agonists of the progesterone receptor (PR) signaling pathway (AID 1346784; calls by dose curve; further: nearly all actives have a fitted effect of over 30% in size)
Progesterone receptor (Homo sapiens), sequence (P06401 whole entry, looked up): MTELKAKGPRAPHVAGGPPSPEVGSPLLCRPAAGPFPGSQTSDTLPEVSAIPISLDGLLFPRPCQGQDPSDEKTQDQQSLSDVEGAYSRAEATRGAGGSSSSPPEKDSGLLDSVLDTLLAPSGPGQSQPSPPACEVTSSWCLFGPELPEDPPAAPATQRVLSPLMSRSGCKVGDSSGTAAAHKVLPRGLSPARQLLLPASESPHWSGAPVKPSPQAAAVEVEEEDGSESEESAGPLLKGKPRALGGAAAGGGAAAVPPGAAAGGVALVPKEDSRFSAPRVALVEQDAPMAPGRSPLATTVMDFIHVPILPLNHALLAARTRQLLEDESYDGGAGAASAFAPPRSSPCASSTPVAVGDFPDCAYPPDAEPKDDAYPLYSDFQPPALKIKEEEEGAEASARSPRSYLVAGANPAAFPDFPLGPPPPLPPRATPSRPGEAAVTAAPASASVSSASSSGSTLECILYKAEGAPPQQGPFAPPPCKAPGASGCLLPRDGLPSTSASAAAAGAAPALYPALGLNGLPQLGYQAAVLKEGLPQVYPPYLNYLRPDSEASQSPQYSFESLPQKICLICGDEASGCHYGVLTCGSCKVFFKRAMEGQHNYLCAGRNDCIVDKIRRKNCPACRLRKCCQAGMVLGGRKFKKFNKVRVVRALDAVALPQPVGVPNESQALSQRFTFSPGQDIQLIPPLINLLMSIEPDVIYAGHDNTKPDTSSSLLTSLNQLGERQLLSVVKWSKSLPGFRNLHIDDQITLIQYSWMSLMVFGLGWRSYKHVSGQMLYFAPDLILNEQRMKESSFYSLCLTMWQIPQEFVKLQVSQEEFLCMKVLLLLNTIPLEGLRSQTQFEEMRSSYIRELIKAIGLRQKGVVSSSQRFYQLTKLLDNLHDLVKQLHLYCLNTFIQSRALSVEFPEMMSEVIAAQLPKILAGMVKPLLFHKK
Summary of the method: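 Agonist qHTS: compounds pinned onto 3,000 PR-UAS-bla HEK 293T cells per well in charcoal-stripped serum medium, 16hr at 37C, then beta-lactamase activity measured by LiveBLAzer FRET fluorescence after 2 hours at room temperature.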

[5] = qHTS assay to identify small molecule antagonists of the progesterone receptor (PR) signaling pathway - cell viability counter screen (AID 1346798); further: series mostly up to about 92 µM; nearly all actives have a fitted effect of over 50% in size
Summary of the method: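 Cytotoxicity read as CellTiter-Glo luminescence (30 min, room temperature) in the same wells as the beta-lactamase readout. HEK293T PR-UAS-bla cells in charcoal-stripped 2% FBS received compound and R5020, then 16 h at 37C, 5% CO2.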

[6] = qHTS assay to identify small molecule antagonists of the TGF-beta/Smad signaling pathway - cell viability counter screen (AID 1346824); further: nearly all actives have a fitted effect of over 50% in size
Summary of the method: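 SBE-bla HEK 293T cells were plated overnight at 37 C, then given compounds in DMSO plus TGF-beta1 (added as 0.25 ng/mL solution) for 5 hr. After the bla read, CellTiter-Glo was added to the same wells and luminescence read after 30 min at room temperature.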

[7] = qHTS assay to identify small molecule agonists of the TGF-beta/Smad signaling pathway - cell viability counter screen (AID 1346829); further: top concentration of the series differs between compounds; nearly all actives have a fitted effect of over 45% in size
Summary of the method: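 HEK 293T SBE-bla line, 5 hr compound exposure at 37 C, multiplexed CellTiter-Glo viability read by luminescence.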

[8] = qHTS assay to identify small molecule agonists of the TGF-beta/Smad signaling pathway (AID 1346859; active means well fitted activation curve with a large enough effect in the signal ratio in the repeat runs, not every such curve was filed as active; the % refers to the signal ratio; further: series mostly up to about 77 µM)
Summary of the method: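 Fluorescence (ex 405 nm; em 460 and 530 nm) was read 2 h after LiveBLAzer FRET substrate at RT. The preceding compound treatment of overnight-plated SBE-bla HEK293T cells lasted 5 h at 37 C.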

[9] = biological target: Thyrotropin-releasing hormone receptor (Homo sapiens) (UniProt P34981); experiment: qHTS assay to identify small molecule antagonists of the thyrotropin-releasing hormone receptor (TRHR) signaling pathway (AID 1346877; active means well fitted inhibition curve with a large enough effect in the repeat runs, not every such curve was filed as active; further: series mostly up to about 51 µM)
Thyrotropin-releasing hormone receptor (Homo sapiens), sequence (P34981 whole entry, looked up): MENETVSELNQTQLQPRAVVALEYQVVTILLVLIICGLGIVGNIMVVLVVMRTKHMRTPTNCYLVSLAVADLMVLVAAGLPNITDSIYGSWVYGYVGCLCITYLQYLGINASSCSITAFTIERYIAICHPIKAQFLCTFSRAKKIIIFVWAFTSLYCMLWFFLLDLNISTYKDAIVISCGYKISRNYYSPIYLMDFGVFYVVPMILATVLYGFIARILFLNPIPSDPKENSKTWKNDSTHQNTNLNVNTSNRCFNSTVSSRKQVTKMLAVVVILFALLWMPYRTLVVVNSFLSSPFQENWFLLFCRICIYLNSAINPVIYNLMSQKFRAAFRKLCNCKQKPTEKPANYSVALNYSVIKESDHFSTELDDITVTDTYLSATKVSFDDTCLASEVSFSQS
Summary of the method: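 Antagonism is measured as suppression of the calcium response to 1 nM TRH in TRHR-HEK293 cells that have been dye-loaded for 2 h at 37 °C after overnight plating. Each compound is tested at 15 concentrations in triplicate.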

[10] = Caspase-3/7 induction in HepG2 cells by small molecules, qHTS assay (AID 1346978); further: nearly all actives have a fitted effect of over 15% in size
Summary of the method: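 Wild-type HepG2 cells (2,000/well) were settled 5 h at 37 C, 5% CO2, then exposed to compounds in DMSO for 17 h. Caspase-3/7 activity was read by luminescence 30 min after adding Caspase-Glo 3/7 reagent at room temperature.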

[11] = Caspase-3/7 induction in CHO-K1 cells by small molecules, qHTS assay (AID 1346980); further: nearly all actives have a fitted effect of over 15% in size
Summary of the method: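 Wild-type cells were seeded at 1,500 per well and settled 5 hr at 37 C, 5% CO2, then exposed to DMSO-dissolved compounds for 17 hr. Caspase-Glo 3/7 reagent was added, and luminescence was read after 30min at room temperature.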

[12] = biological target: Thyrotropin receptor (Homo sapiens) (UniProt P16473); experiment: qHTS assay to identify small molecule antagonists of the thyroid stimulating hormone receptor (TSHR) signaling pathway (AID 1259385; calls by dose curve; further: nearly all actives have a fitted effect of over 20% in size)
Thyrotropin receptor (Homo sapiens), sequence (P16473 whole entry, looked up): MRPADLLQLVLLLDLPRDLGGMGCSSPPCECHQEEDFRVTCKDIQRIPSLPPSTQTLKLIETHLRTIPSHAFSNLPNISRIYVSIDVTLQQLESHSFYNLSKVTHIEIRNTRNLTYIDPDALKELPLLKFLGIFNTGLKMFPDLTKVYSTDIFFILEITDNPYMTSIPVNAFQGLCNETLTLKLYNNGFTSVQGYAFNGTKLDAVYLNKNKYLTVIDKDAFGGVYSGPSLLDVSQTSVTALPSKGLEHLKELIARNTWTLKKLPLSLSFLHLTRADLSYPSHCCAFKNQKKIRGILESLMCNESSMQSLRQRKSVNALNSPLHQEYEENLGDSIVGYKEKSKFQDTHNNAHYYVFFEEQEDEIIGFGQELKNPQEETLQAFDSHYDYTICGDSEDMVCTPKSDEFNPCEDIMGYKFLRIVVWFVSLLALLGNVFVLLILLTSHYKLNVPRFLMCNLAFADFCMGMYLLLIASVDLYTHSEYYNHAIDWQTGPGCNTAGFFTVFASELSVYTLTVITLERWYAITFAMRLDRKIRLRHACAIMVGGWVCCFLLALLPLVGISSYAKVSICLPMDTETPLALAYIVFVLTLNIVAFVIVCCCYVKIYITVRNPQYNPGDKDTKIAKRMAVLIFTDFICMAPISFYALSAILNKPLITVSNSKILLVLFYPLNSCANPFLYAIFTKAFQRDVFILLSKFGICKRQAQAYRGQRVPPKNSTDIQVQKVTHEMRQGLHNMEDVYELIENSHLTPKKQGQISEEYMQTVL
Summary of the method: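 TSHR-HEK293 cells were plated and held 18 h at 37C/5% CO2, then given compound plus Ro20-1724 and stimulated with TSH at 1.5 ng/mL final. After 30 min at room temperature, cAMP was detected with cAMP-d2/anti-cAMP-cryptate (1 h) by fluorescence.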

[13] = qHTS assay to identify small molecule agonists of the estrogen receptor alpha (ER-alpha) signaling pathway in the presence of an antagonist - cell viability counter screen (AID 1259386);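 further: series mostly up to about 92 µM; cells exposed to compounds for 22 h at 37 °C before the viability read; nearly all actives have a fitted effect of over 30% in size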
Summary of the method: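 Cytotoxicity was measured in parallel with the ERE-luciferase agonist screen, in the same wells. The cells were VM7Luc4E2, which endogenously express ER-alpha, and treatment was with compounds plus 10.0nM ICI-182,780 for 22hr.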

[14] = Human pregnane X receptor (PXR) small molecule agonists, qHTS cell viability counter screen (AID 1346977); further: nearly all actives have a fitted effect of over 50% in size
Summary of the method: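 Same-well viability read: CellTiter-Fluor added after 23 hr compound exposure, fluorescence measured 1 hr later. Cells were PXR-Luc HepG2 seeded at 2,000/well in 5% charcoal-stripped FBS medium, rested 5 hr before dosing at 37 C.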

[15] = Caspase-3/7 induction in CHO-K1 cells by small molecules, qHTS cell viability counter screen (AID 1346979); further: nearly all actives have a fitted effect of over 35% in size
Summary of the method: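 Cytotoxicity counter screen: CellTiter-Fluor added to compound-treated wild-type CHO-K1 cells at 16 h (37C, 5% CO2), fluorescence measured 1 h later; same wells as caspase-3/7 measurement.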

[16] = Caspase-3/7 induction in HepG2 cells by small molecules, qHTS cell viability counter screen (AID 1346981); further: series mostly up to about 92 µM; nearly all actives have a fitted effect of over 30% in size
Summary of the method: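 Cell viability is measured as a cytotoxicity counter screen alongside the Caspase-Glo 3/7 readout in identical wells. Wild-type HepG2 cells are treated with test compounds for 16 hr at 37 C before CellTiter-Fluor addition and a 1-hr incubation.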

[17] = qHTS assay to identify small molecule agonists of the progesterone receptor (PR) signaling pathway - cell viability counter screen (AID 1346799; calls by dose curve; further: nearly all actives have a fitted effect of over 45% in size)
Summary of the method: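 Cytotoxicity measured by CellTiter-Glo luminescence (30 min, RT) in the same wells as the PR beta-lactamase agonist read. Those HEK293T cells had 16 h compound treatment at 37 C in 2% charcoal-stripped FBS medium.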

[18] = biological target: Thyrotropin-releasing hormone receptor (Homo sapiens) (UniProt P34981); experiment: qHTS assay to identify small molecule agonists of the thyrotropin-releasing hormone receptor (TRHR) signaling pathway (AID 1346891; calls by dose curve; further: series mostly up to about 58 µM)
Summary of the method: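 Agonist-mode intracellular calcium readout: kinetic fluorescence over 3 min at 1 s intervals after compound addition to TRHR-HEK293 cells (18 h seeded, 2 h dye-loaded at 37 C). Fifteen concentrations, triplicates.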

[19] = biological target: Progesterone receptor (Homo sapiens) (UniProt P06401); experiment: qHTS assay to identify small molecule antagonists of the progesterone receptor (PR) signaling pathway (AID 1346795; active means well fitted inhibition curve with a large enough effect in the signal ratio in the repeat runs, not every such curve was filed as active; the % refers to the signal ratio)
Summary of the method: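 Antagonist mode with agonist R5020 at 1 nM final and 16 hr incubation at 37C. Reporter was beta-lactamase driven by UAS in HEK293T (PR-UAS-bla), 2% charcoal-stripped serum; signal from LiveBLAzer FRET substrate, 2 hr at room temperature.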

Measured: Potency

C=CCN1C[C@H](C(=O)N(CCCN(C)C)C(=O)NCC)C[C@@H]2c3cccc4[nH]cc(c34)C[C@H]21
not listed: [12] | [13] | [14] | [15] | [16] | [17] | [18] | [19]
inactive: all other assays above

CCC[C@@H]1C[C@@H](C(=O)N[C@@H]([C@H]2O[C@H](SC)[C@H](O)[C@@H](O)[C@H]2O)[C@@H](C)O)N(C)C1
not listed: [4] | [17] | [18] | [19]
inactive: all other assays above

O=C(CCCCC(=O)Nc1c(I)cc(I)c(C(=O)O)c1I)Nc1c(I)cc(I)c(C(=O)O)c1I
not listed: [5] | [8] | [9] | [15] | [18] | [19]
inactive: all other assays above

C[Si]1(C)O[Si](C)(C)O[Si](C)(C)O[Si](C)(C)O[Si](C)(C)O1
not listed: [5] | [19]
inactive: all other assays above

Cn1nnc2c(C(N)=O)ncn2c1=O
not listed: [3] | [12]
inactive: all other assays above

CCCSSCCC
not listed: [4] | [8] | [18] | [19]
inactive: all other assays above

CCOC(=O)CC1(C)OCC(C)O1 (configuration not stated)
not listed: [4]
inactive: all other assays above

C[C@@H](O)C(=O)O
not listed: [4] | [5] | [17]
inactive: all other assays above

C=Cc1ccc(C(C)(C)C)cc1
not listed: [2]
inactive: all other assays above

C/C(=C1\CCOC(=O)S1)N(C=O)Cc1cnc(C)nc1N
not listed: [4] | [8] | [19]
inactive: all other assays above

CCCCCCC1(C)CCC(=O)O1 (configuration not stated)
not listed: [4] | [18]
inactive: all other assays above

CC(O)COC(C)(C)C (configuration not stated)
not listed: [2]
inactive: all other assays above

Cc1ccnc(N)c1
not listed: [2] | [9] | [15] | [16] | [18]
inactive: all other assays above

CC(C)NCC(O)c1ccc2ccccc2c1 (configuration not stated)
not listed: [2] | [4] | [14] | [19]
inactive: all other assays above

NCc1ccc(S(N)(=O)=O)cc1
not listed: [2] | [18]
inactive: all other assays above
